# Reference: paper PMC5540273 (PLoS ONE, 2017)
# Several values for one entry are separate records, joined by “and”; a condition that tells them apart may be missing. Identical values can stand only once. Like-named read-outs stand apart in the source and are kept apart here.
# Legend:
# Conditions in all cases: n = 1
# VRK2 = tested on: VRK2
# WEE1 = tested on: WEE1
# WEE2 = tested on: WEE2
# WNK1 = tested on: WNK1
# WNK2 = tested on: WNK2
# WNK3 = tested on: WNK3
# WNK4 = tested on: WNK4
# YANK1 = tested on: T1, YANK1
# T1 construct: gene STK32A
# YANK2 = tested on: T2, YANK2
# T2 construct: gene STK32B
# YANK3 = tested on: T3, YANK3
# T3 construct: gene STK32C
# YES = tested on: T4, YES
# T4 construct: gene YES1
# YSK1 = tested on: T5, YSK1
# T5 construct: gene STK25
# YSK4 = tested on: T6, YSK4
# T6 construct: gene MAP3K19
# ZAK = tested on: ZAK
# ZAP70 = tested on: ZAP70
# p38-alpha = tested on: T7, p38-alpha
# T7 construct: gene MAPK14
# p38-beta = tested on: T8, p38-beta
# T8 construct: gene MAPK11
# p38-delta = tested on: p38-delta
# p38-gamma = tested on: T9, p38-gamma
# T9 construct: gene MAPK12
# [1] = concentration: 1 μM, replicates: in singlicate
# [2] = concentration: 1 μM,replicates: in singlicate, 1 µM
# 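Note: KINOMEscan kinase panel screen.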
smiles,measurement,setting,value
O=C(O)COc1ncnc2cc(-c3ccc4[nH]ncc4c3)sc12,%Inh,VRK2; [1],8%
same,%Inh,WEE1; [1],0%
same,%Inh,WEE2; [1],6%
same,%Inh,WNK1; [1],7%
same,%Inh,WNK2; [1],32%
same,%Inh,WNK3; [1],1%
same,%Inh,WNK4; [1],23%
same,%Inh,YANK1; [1],12%
same,%Inh,YANK2; [1],4%
same,%Inh,YANK3; [1],14%
same,%Inh,YES; [1],0%
same,%Inh,YSK1; [1],0%
same,%Inh,YSK4; [1],83%
same,%Inh,ZAK; [1],6%
same,%Inh,ZAP70; [1],14%
same,%Inh,p38-alpha; [1],20%
same,%Inh,p38-beta; [1],16%
same,%Inh,p38-delta; [1],32%
same,%Inh,p38-gamma; [1],21%
Cc1c(Cn2ccn3c(=O)cc(N4CCOCC4)nc23)cccc1C(F)(F)F [GSK2289044],%Inh,VRK2; [1],0%
same,%Inh,WEE1; [1],0%
same,%Inh,WEE2; [1],0%
same,%Inh,WNK1; [1],0%
same,%Inh,WNK2; [1],0%
same,%Inh,WNK3; [1],14%
same,%Inh,WNK4; [1],0%
same,%Inh,YANK1; [1],9%
same,%Inh,YANK2; [1],1%
same,%Inh,YANK3; [1],31%
same,%Inh,YES; [1],3%
same,%Inh,YSK1; [1],0%
same,%Inh,YSK4; [1],43%
same,%Inh,ZAK; [1],8%
same,%Inh,ZAP70; [1],0%
same,%Inh,p38-alpha; [1],0%
same,%Inh,p38-beta; [1],0%
same,%Inh,p38-delta; [1],12%
same,%Inh,p38-gamma; [1],12%
CC(=O)Nc1nc2cnc(Nc3cc(NC(=O)c4cccc(CCC#N)c4)ccc3C)nc2s1,%Inh,VRK2; [1],0%
same,%Inh,WEE1; [1],0%
same,%Inh,WEE2; [1],0%
same,%Inh,WNK1; [1],0%
same,%Inh,WNK2; [1],22%
same,%Inh,WNK3; [1],0%
same,%Inh,WNK4; [1],11%
same,%Inh,YANK1; [1],15%
same,%Inh,YANK2; [1],9%
same,%Inh,YANK3; [1],34%
same,%Inh,YES; [1],3%
same,%Inh,YSK1; [1],0%
same,%Inh,YSK4; [1],19%
same,%Inh,ZAK; [1],0%
same,%Inh,ZAP70; [1],0%
same,%Inh,p38-alpha; [1],77%
same,%Inh,p38-beta; [1],17%
same,%Inh,p38-delta; [1],16%
same,%Inh,p38-gamma; [1],32%
Cc1cccc(-c2nc(Nc3ccncc3)c3ccccc3n2)n1 [GW855857],%Inh,VRK2; [1],0%
same,%Inh,WEE1; [1],23%
same,%Inh,WEE2; [1],8%
same,%Inh,WNK1; [1],0%
same,%Inh,WNK2; [1],0%
same,%Inh,WNK3; [1],0%
same,%Inh,WNK4; [1],0%
same,%Inh,YANK1; [1],0%
same,%Inh,YANK2; [1],0%
same,%Inh,YANK3; [1],0%
same,%Inh,YES; [1],0%
same,%Inh,YSK1; [1],0%
same,%Inh,YSK4; [1],0%
same,%Inh,ZAK; [1],4%
same,%Inh,ZAP70; [1],0%
same,%Inh,p38-alpha; [1],16%
same,%Inh,p38-beta; [1],1%
same,%Inh,p38-delta; [1],0%
same,%Inh,p38-gamma; [1],24%
COc1ccc(Nc2nccc(-c3cccc(NC(=O)c4cc5cc(F)ccc5[nH]4)c3)n2)cc1 [GSK1229782],%Inh,VRK2; [1],27%
same,%Inh,WEE1; [1],33%
same,%Inh,WEE2; [1],16%
same,%Inh,WNK1; [1],11%
same,%Inh,WNK2; [1],12%
same,%Inh,WNK3; [1],31%
same,%Inh,WNK4; [1],59%
same,%Inh,YANK1; [1],3%
same,%Inh,YANK2; [1],0%
same,%Inh,YANK3; [1],30%
same,%Inh,YES; [1],29%
same,%Inh,YSK1; [1],31%
same,%Inh,YSK4; [1],79%
same,%Inh,ZAK; [1],22%
same,%Inh,ZAP70; [1],0%
same,%Inh,p38-alpha; [1],27%
same,%Inh,p38-beta; [1],0%
same,%Inh,p38-delta; [1],45%
same,%Inh,p38-gamma; [1],48%
Fc1cc(Cl)ccc1Nc1ccnc2cc(-c3ccc(CN4CCCCC4)o3)ccc12 [GW560116],%Inh,VRK2; [1],38%
same,%Inh,WEE1; [1],0%
same,%Inh,WEE2; [1],4%
same,%Inh,WNK1; [1],0%
same,%Inh,WNK2; [1],0%
same,%Inh,WNK3; [1],34%
same,%Inh,WNK4; [1],49%
same,%Inh,YANK1; [1],0%
same,%Inh,YANK2; [1],0%
same,%Inh,YANK3; [1],0%
same,%Inh,YES; [1],1%
same,%Inh,YSK1; [1],17%
same,%Inh,YSK4; [1],5%
same,%Inh,ZAK; [1],0%
same,%Inh,ZAP70; [1],0%
same,%Inh,p38-alpha; [1],36%
same,%Inh,p38-beta; [1],0%
same,%Inh,p38-delta; [1],40%
same,%Inh,p38-gamma; [1],9%
COC(=O)c1c(-c2ccccc2)c2cc(C(=O)O)ccc2c(=O)n1Cc1ccccc1,%Inh,VRK2; [1],0%
same,%Inh,WEE1; [1],0%
same,%Inh,WEE2; [1],0%
same,%Inh,WNK1; [1],0%
same,%Inh,WNK2; [1],0%
same,%Inh,WNK3; [1],0%
same,%Inh,WNK4; [1],3%
same,%Inh,YANK1; [1],0%
same,%Inh,YANK2; [1],3%
same,%Inh,YANK3; [1],2%
same,%Inh,YES; [1],0%
same,%Inh,YSK1; [1],0%
same,%Inh,YSK4; [1],0%
same,%Inh,ZAK; [1],0%
same,%Inh,ZAP70; [1],31%
same,%Inh,p38-alpha; [1],24%
same,%Inh,p38-beta; [1],19%
same,%Inh,p38-delta; [1],21%
same,%Inh,p38-gamma; [1],0%
Cc1ccccc1-n1cnc2c(N)ncnc21 [SKF-97510],%Inh,VRK2; [1],0%
same,%Inh,WEE1; [1],1%
same,%Inh,WEE2; [1],0%
same,%Inh,WNK1; [1],0%
same,%Inh,WNK2; [1],0%
same,%Inh,WNK3; [1],0%
same,%Inh,WNK4; [1],0%
same,%Inh,YANK1; [1],0%
same,%Inh,YANK2; [1],0%
same,%Inh,YANK3; [1],0%
same,%Inh,YES; [1],11%
same,%Inh,YSK1; [1],9%
same,%Inh,YSK4; [1],0%
same,%Inh,ZAK; [1],9%
same,%Inh,ZAP70; [1],0%
same,%Inh,p38-alpha; [1],0%
same,%Inh,p38-beta; [1],0%
same,%Inh,p38-delta; [1],0%
same,%Inh,p38-gamma; [1],15%
Cc1ccc(NC(=O)Nc2cccc(C(F)(F)F)c2)cc1 [GSK955403],%Inh,VRK2; 1 µM,0%
same,%Inh,WEE1; 1 µM,3%
same,%Inh,WEE2; 1 µM,0%
same,%Inh,WNK1; 1 µM,0%
same,%Inh,WNK2; 1 µM,0%
same,%Inh,WNK3; 1 µM,0%
same,%Inh,WNK4; 1 µM,0%
same,%Inh,YANK1; 1 µM,0%
same,%Inh,YANK2; 1 µM,0%
same,%Inh,YANK3; 1 µM,0%
same,%Inh,YES; 1 µM,10%
same,%Inh,YSK1; 1 µM,0%
same,%Inh,YSK4; 1 µM,0%
same,%Inh,ZAK; 1 µM,39%
same,%Inh,ZAP70; 1 µM,0%
same,%Inh,p38-alpha; 1 µM,10%
same,%Inh,p38-beta; 1 µM,57%
same,%Inh,p38-delta; 1 µM,0%
same,%Inh,p38-gamma; 1 µM,46%
CSc1nn2c(=O)cc(N3CCOCC3)nc2n1Cc1cccc(C(F)(F)F)c1C [GSK2363608],%Inh,WEE1; [2],15% and 11%
same,%Inh,WEE2; [2],9% and 10%
same,%Inh,WNK1; [2],13% and 7%
same,%Inh,WNK2; [2],14% and 22%
same,%Inh,WNK3; [2],24% and 10%
same,%Inh,WNK4; [2],1% and 4%
same,%Inh,YANK1; [2],0% and 3%
same,%Inh,YANK2; [2],8% and 0%
same,%Inh,YANK3; [2],0% and 68%
same,%Inh,YES; [2],19% and 22%
same,%Inh,YSK1; [2],1% and 0%
same,%Inh,YSK4; [2],40% and 30%
same,%Inh,ZAK; [2],10% and 0%
same,%Inh,ZAP70; [2],32% and 0%
same,%Inh,p38-delta; [2],55% and 34%
same,%Inh,p38-gamma; [2],7% and 0%
COc1ccccc1CNC(=O)c1cc(C(=O)c2ccccc2C)c[nH]1 [GSK364507],%Inh,p38-alpha; 1 µM,93.3%
